Common to all, as to assay: NCI-60 one-dose screen, 48 h (100 = growth as untreated, 0 = no growth, -100 = all killed)
What all share (conditions): 10 µM unless noted

The subject of assay [1] is T-47D breast.
Assay [2] relates to BT-549 breast.
The test system of assay [3] is MDA-MB-435 melanoma.
Assay [4] relates to SW-620 colon.
Assay [5] has as its system MCF7 breast.
Assay [6] deals with HCT-116 colon.
In assay [7] the test system is HCC-2998 colon.
Assay [8] relates to KM12 colon.

Compounds without any hit were thinned out: in the full panel of roughly 83,000, 20% have a hit.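 Step 1: grow cells in 96-well plates. Step 2: add test compound at a single concentration. Step 3: incubate 48 h. Step 4: record percent growth.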 A number with no mark means an inactive call. Activity calls are given as the source filed them. Rule for the calls: active = growth percent below 10; inactive = the rest.

`COc1ccc(CCN2C(=O)/C(=C/c3nc(CO)cs3)SC2=S)cc1`: the growth in assay [1] was 76.4%; in assay [2] it was 97.1%; in assay [3] it was 96%; in assay [4] it was 93.7%; in assay [5] it was 16%; in assay [6], 59.9%. Moreover, the values for the growth in assay [7] and in assay [8] were 107% and 17.8%, respectively.
With `COc1ccccc1/C=C/C=N/NC1=NC2C(S1)N(C)C(=O)N2c1ccccc1` (configuration not stated), the growth is 77.8% in assay [1]; 10% in assay [2]; -20.6% (active) in assay [3]; 17.7% in assay [4]; 13.4% in assay [5]; 3.81% (active) in assay [6]. The results for the growth in assay [7] and in assay [8] were 19.9% and 7.34% (active), respectively.
Regarding `COc1cc2c3c(n(CCCNC4CCCC4)c(=O)c2cc1OC)-c1cc2c(cc1C3=O)OCO2`, the growth in assay [1] is 86%; in assay [2], 74.8%; in assay [3], -49.6% (active); in assay [4], -83.6% (active); in assay [5], -74.8% (active); in assay [6] it was -90.9% (active). Further, the growth in assay [7] was 23.2%; in assay [8], 65.6%.
On to `CC(C)Sc1nc(NC2CC2)c(C#N)c(-c2ccccc2)n1`, for which the growth is 83.5% in assay [1]; 105% in assay [2]; 88.1% in assay [3]; 82.6% in assay [4]; 73.7% in assay [5]; 53.2% in assay [6]. Also, the figures for the growth in assay [7] and in assay [8] were 89.9% and 97.5%, respectively.
For the compound `O=C(/C=C1\C=CN(CCCCF)c2ccccc21)n1ccc2ccccc21`, the growth in assay [1] is 91%; in assay [2], 114%; in assay [3], 106%; in assay [4] it was 105%; in assay [5], 91.8%; in assay [6], 105%. The values for the growth in assay [7] and in assay [8] were 106% and 112%, respectively.
Consider `C/C(=N\NC(=O)CSc1nc2sc3c(c2c(=O)n1-c1ccccc1)CCC(C)C3)c1ccc(Cl)cc1` (configuration not stated), for which the growth in assay [1] was 46.4%; in assay [2] it was 36.8%; in assay [3], 30.1%; in assay [4], 31.6%; in assay [5] it was 14%; in assay [6] it was 26.6%. The growth is 45.4% in assay [7] and 25.1% in assay [8].
Take `Cc1ccc(-c2nnc3sc(C4=Cc5ccccc5OC=C4)nn23)cc1`: the growth was 91.6% in assay [1]; 95.7% in assay [2]; 93.7% in assay [3]; 99.9% in assay [4]; 88.9% in assay [5]; 104% in assay [6]. Also, the growth in assay [8] was 106%.
On to `O=C1[C@H]2Cc3c([nH]c4ccccc34)[C@@H](c3c(Cl)cccc3Cl)N2C(=O)CN1C1CCN(Cc2ccccc2)CC1`, for which the growth in assay [1] is 102%; in assay [2] it was 106%; in assay [3] it was 0.213% (active); in assay [4] it was 44.5%; in assay [5], 47.5%; in assay [6], -1.46% (active). For the same compound, the growth in assay [8] is 84.5%.
Regarding `CSc1nccc(-c2c(-c3ccc(F)c(OCc4ccc(F)cc4)c3)nc3sccn23)n1`, the growth in assay [1] was 65.9%; in assay [2] it was 71.3%; in assay [3] it was 59.7%; in assay [4], 48.9%; in assay [5], 65%; in assay [6], 51.3%. Moreover, the growth in assay [8] is 80.1%.
In the case of `C=C1C(=O)O[C@@H]2C[C@@H](C)CCC(=O)[C@](C)(OC(C)=O)C[C@H](OC(=O)/C(C)=C\C)[C@@H]12`, the growth in assay [1] was 39%; in assay [2], 80.3%; in assay [3], 65.9%; in assay [4], 45.7%; in assay [5], 35.1%; in assay [6] it was 25.3%. For the same compound, the growth in assay [8] was 91.6%.
With `CNC(=O)c1cc(Oc2ccc3nc(NC(=O)c4cccc(C(F)(F)F)c4)sc3c2)ccn1`, the growth is 96.9% in assay [1]; 105% in assay [2]; 95.1% in assay [3]; 105% in assay [4]; 85.6% in assay [5]; 94.1% in assay [6]. Further, the results for the growth in assay [7] and in assay [8] were 109% and 102%, respectively.
For `CS(=O)(=O)c1nccc(-c2c(-c3ccc(F)c(OCc4ccccc4)c3)nc3sccn23)n1`, the growth in assay [1] was 18.5%; in assay [2] it was -0.34% (active); in assay [3] it was 101%; in assay [4], 100%; in assay [5], 16.5%; in assay [6] it was 38%. In addition, in assay [8], the growth was 96.5%.
On to `CCc1ccc(NC(=O)N[C@@H](Cc2cccc(C)c2)C(=O)N[C@@H]2C(=O)N3CCC[C@H]3C(=O)N3CCCC[C@H]3C(=O)N[C@@H](CO)C(=O)N3C[C@H](C)C[C@H]3C(=O)O[C@H]2C)c(F)c1`, for which the growth in assay [1] was 27.4%; in assay [2], 24.9%; in assay [3], 16.8%; in assay [4], 34.7%; in assay [5], 17.6%; in assay [6], 11.8%. For the same compound, the growth in assay [8] was 37.6%.
`C=C(C)C(=O)O[C@H]1C[C@@]2(C)OC(=CC2=O)/C(C)=C\[C@H]2OC(=O)C(=C)[C@H]12`: the growth in assay [1] is -0.517% (active); in assay [2], -9.12% (active); in assay [3] it was -57.4% (active); in assay [4] it was -41.7% (active); in assay [5], 11.7%; in assay [6], -68.5% (active). Besides, in assay [8], the growth is -8.25% (active).
Take `CC1(C)CC[C@]2(C(=O)N3CCCN(CC#N)CC3)CC[C@]3(C)C(=CC[C@@H]4[C@@]5(C)CC[C@H](O)C(C)(C)[C@@H]5CC[C@]43C)[C@H]2C1`: the growth in assay [1] was 52.1%; in assay [2], 61.4%; in assay [3], 59.8%; in assay [4] it was 27.8%; in assay [5] it was 5.68% (active); in assay [6], -47.6% (active). In assay [8], the growth was 54.1%.

(Values after PubChem BioAssay (NCI).)
